Experimental data as given in ChEMBL document CHEMBL2218924, “A broad activity screen in support of a chemogenomic map for kinase signalling research and drug discovery” (Biochem J, 2013).

Legend:
[1] = target: T1, Serine/threonine-protein kinase 3 (Homo sapiens) (UniProt Q13188); conditions: at 1 µM
T1 sequence (whole entry): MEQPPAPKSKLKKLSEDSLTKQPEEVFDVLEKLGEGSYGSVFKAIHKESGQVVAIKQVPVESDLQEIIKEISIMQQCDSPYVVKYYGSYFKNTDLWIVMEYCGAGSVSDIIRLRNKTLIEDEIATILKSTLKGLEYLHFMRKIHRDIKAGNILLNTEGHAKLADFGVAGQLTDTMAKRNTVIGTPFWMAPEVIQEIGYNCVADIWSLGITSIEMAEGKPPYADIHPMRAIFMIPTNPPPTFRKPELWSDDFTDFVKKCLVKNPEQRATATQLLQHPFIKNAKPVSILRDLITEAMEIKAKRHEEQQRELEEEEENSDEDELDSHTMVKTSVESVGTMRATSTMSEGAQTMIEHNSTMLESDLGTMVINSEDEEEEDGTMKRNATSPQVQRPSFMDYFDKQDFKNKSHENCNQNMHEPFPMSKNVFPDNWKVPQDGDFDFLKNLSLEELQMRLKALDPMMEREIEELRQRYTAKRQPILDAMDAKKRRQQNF

[2] = target: T1, Serine/threonine-protein kinase 3 (Homo sapiens); conditions: at 10 µM
[3] = target: Serine/threonine-protein kinase 24 (Homo sapiens) (UniProt Q9Y6E0); conditions: at 1 µM
Serine/threonine-protein kinase 24 (Homo sapiens), sequence (Q9Y6E0 whole entry, looked up): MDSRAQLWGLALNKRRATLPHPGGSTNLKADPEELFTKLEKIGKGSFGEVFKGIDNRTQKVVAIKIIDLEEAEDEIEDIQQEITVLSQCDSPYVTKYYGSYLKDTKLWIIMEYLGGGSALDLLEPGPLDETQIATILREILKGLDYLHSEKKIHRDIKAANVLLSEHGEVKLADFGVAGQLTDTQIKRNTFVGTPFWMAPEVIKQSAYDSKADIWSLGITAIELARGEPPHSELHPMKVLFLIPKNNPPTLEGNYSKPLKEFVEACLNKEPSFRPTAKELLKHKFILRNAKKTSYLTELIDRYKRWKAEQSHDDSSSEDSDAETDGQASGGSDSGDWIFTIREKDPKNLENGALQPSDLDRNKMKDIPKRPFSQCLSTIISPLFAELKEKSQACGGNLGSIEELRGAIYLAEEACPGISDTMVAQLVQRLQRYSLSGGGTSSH

[4] = target: Serine/threonine-protein kinase 24 (Homo sapiens) (UniProt Q9Y6E0); conditions: at 10 µM
[5] = target: T2, Tyrosine-protein kinase Mer (Homo sapiens) (UniProt Q12866); conditions: at 1 µM
T2 sequence (whole entry): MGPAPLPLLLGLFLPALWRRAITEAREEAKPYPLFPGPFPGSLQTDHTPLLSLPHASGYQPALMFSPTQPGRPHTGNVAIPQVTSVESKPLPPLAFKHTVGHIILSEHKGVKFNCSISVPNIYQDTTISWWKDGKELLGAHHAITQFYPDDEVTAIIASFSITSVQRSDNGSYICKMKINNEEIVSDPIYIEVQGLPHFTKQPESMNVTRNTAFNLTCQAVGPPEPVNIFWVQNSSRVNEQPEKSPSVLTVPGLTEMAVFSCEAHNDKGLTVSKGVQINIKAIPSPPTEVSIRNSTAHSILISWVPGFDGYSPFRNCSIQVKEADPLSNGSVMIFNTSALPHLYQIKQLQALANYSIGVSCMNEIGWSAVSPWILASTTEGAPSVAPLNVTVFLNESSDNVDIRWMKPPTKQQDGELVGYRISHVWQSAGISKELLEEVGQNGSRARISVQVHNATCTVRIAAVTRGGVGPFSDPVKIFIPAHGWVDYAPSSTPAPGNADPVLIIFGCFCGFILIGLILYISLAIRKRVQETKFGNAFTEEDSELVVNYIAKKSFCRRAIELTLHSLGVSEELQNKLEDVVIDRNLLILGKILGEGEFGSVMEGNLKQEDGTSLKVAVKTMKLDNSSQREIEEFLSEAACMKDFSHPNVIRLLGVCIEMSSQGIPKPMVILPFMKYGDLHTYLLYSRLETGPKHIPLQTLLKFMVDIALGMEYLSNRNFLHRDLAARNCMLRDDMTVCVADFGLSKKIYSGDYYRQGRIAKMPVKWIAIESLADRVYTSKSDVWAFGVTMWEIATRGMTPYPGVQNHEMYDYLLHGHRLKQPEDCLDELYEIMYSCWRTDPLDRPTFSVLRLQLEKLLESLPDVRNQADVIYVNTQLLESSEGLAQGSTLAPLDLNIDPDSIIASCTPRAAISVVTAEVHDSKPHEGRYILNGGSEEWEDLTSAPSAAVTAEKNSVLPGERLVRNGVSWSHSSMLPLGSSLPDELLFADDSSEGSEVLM

[6] = target: T2, Tyrosine-protein kinase Mer (Homo sapiens); conditions: at 10 µM
[7] = target: Hepatocyte growth factor receptor (Homo sapiens) (UniProt P08581); conditions: at 1 µM
Hepatocyte growth factor receptor (Homo sapiens), sequence (P08581 whole entry): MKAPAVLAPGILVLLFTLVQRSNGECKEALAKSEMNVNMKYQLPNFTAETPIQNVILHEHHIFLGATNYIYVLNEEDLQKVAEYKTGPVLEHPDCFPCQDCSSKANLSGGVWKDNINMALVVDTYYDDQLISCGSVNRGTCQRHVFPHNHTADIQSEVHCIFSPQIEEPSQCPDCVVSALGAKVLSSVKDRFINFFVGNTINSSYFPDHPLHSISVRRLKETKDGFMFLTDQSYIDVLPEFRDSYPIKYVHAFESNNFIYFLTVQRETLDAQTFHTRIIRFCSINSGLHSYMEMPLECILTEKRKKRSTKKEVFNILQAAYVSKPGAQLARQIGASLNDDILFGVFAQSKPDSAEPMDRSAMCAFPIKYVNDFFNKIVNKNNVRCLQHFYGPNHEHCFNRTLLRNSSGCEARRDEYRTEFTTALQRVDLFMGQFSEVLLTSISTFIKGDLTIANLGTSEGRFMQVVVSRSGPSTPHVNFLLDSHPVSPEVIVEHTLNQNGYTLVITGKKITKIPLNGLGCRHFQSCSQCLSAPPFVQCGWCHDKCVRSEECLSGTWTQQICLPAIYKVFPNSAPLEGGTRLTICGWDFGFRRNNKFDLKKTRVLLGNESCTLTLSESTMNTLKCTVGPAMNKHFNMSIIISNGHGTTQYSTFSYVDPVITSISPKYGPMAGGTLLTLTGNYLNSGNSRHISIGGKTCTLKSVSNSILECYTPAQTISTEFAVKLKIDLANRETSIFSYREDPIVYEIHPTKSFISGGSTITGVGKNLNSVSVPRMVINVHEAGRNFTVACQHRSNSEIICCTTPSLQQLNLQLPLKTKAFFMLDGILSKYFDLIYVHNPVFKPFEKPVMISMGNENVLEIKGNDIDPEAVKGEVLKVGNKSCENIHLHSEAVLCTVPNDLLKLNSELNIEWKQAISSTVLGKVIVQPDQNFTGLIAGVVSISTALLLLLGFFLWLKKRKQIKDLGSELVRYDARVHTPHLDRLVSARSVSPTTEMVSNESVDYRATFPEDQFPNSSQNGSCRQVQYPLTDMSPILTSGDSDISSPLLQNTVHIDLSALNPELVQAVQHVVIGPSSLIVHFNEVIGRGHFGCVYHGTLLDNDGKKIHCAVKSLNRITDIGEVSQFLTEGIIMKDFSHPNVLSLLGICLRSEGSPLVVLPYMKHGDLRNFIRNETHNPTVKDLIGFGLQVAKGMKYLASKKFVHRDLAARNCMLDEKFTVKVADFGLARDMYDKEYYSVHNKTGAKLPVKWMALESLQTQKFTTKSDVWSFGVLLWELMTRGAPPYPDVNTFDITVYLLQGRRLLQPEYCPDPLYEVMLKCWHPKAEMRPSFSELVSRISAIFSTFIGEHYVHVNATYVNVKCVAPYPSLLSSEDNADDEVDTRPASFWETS

[8] = target: Hepatocyte growth factor receptor (Homo sapiens) (UniProt P08581); conditions: at 10 µM
[9] = target: MAP kinase-interacting serine/threonine-protein kinase 2 (Homo sapiens) (UniProt Q9HBH9); conditions: at 1 µM
MAP kinase-interacting serine/threonine-protein kinase 2 (Homo sapiens), sequence (Q9HBH9 whole entry, looked up): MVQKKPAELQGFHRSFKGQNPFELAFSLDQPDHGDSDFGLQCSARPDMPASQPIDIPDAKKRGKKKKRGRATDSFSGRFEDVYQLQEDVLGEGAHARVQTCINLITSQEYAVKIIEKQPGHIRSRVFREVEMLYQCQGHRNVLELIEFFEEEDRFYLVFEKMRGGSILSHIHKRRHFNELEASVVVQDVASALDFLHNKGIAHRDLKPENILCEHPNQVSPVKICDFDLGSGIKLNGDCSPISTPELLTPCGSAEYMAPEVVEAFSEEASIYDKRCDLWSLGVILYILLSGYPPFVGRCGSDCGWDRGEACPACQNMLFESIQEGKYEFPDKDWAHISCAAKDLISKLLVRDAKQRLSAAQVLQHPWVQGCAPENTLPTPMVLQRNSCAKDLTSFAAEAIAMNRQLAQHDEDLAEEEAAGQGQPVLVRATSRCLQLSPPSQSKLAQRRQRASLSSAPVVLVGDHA

[10] = target: MAP kinase-interacting serine/threonine-protein kinase 2 (Homo sapiens) (UniProt Q9HBH9); conditions: at 10 µM
[11] = target: T3, Muscle, skeletal receptor tyrosine-protein kinase (Homo sapiens) (UniProt O15146); conditions: at 1 µM
T3 sequence (whole entry): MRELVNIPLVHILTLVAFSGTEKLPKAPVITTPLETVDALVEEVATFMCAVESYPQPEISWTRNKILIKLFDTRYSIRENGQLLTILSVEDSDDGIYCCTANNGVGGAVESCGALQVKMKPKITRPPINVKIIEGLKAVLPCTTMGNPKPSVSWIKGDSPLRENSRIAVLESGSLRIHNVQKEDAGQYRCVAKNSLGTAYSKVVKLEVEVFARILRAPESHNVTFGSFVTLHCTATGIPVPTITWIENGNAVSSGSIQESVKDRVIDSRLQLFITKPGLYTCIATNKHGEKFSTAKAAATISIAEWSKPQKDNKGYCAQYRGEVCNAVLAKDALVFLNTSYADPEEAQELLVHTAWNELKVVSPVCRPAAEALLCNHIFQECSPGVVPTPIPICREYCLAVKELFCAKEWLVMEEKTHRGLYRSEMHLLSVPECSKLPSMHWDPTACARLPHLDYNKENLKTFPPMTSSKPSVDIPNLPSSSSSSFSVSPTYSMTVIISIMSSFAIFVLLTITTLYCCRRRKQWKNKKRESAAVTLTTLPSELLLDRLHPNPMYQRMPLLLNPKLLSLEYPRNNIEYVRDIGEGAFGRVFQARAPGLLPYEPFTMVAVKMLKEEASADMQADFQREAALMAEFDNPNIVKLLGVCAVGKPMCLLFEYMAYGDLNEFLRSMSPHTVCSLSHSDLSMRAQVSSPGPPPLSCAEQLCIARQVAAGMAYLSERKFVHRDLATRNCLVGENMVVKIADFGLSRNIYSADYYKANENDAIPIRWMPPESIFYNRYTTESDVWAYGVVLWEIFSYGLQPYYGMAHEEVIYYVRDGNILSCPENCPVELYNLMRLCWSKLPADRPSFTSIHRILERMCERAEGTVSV

[12] = target: T3, Muscle, skeletal receptor tyrosine-protein kinase (Homo sapiens); conditions: at 10 µM
[13] = target: T4, Serine/threonine-protein kinase Nek11 (Homo sapiens) (UniProt Q8NG66); conditions: at 1 µM
T4 sequence (whole entry): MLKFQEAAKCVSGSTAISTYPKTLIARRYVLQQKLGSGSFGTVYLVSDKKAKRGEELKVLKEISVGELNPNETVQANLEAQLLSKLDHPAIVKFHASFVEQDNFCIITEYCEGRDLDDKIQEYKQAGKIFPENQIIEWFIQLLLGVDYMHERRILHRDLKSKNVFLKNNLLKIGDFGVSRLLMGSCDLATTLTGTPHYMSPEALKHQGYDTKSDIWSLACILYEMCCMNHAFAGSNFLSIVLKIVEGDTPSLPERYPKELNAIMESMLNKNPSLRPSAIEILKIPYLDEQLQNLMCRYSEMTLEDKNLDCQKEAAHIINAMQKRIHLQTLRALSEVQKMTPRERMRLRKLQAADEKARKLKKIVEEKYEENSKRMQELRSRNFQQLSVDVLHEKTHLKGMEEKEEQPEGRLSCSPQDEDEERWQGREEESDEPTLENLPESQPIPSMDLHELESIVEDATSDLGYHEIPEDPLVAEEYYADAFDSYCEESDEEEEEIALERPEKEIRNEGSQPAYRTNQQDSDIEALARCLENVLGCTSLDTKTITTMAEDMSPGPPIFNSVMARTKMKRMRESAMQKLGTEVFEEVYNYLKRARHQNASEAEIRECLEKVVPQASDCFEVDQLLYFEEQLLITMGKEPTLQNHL

[14] = target: T4, Serine/threonine-protein kinase Nek11 (Homo sapiens); conditions: at 10 µM
[15] = target: T5, Serine/threonine-protein kinase Nek2 (Homo sapiens) (UniProt P51955); conditions: at 1 µM
T5 sequence (whole entry): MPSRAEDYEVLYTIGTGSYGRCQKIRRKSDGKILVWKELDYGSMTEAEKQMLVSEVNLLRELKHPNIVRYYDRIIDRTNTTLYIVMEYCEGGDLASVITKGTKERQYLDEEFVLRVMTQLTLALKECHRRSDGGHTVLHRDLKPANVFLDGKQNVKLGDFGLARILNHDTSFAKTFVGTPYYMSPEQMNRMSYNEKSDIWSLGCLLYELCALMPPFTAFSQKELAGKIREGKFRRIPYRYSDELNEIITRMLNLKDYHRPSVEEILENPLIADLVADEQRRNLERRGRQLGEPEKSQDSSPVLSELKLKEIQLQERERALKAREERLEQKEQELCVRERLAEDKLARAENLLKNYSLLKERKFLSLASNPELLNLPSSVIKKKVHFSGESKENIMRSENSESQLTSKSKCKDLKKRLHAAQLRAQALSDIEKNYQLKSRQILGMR

[16] = target: T5, Serine/threonine-protein kinase Nek2 (Homo sapiens); conditions: at 10 µM
[17] = target: T6, Serine/threonine-protein kinase Nek3 (Homo sapiens) (UniProt P51956); conditions: at 1 µM
T6 sequence (whole entry): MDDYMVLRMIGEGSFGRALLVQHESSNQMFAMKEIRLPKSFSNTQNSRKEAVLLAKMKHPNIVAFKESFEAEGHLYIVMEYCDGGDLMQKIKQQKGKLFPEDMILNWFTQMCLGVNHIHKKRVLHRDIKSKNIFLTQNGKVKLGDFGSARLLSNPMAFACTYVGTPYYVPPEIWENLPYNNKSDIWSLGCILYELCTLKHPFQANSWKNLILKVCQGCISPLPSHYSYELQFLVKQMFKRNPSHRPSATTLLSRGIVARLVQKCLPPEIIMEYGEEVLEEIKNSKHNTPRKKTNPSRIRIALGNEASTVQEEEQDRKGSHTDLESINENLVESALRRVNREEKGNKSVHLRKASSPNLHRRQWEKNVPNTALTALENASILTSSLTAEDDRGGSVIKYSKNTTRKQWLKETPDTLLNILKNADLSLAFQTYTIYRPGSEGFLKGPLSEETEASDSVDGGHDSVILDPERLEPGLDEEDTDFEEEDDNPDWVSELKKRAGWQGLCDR

[18] = target: T6, Serine/threonine-protein kinase Nek3 (Homo sapiens); conditions: at 10 µM
[19] = target: Serine/threonine-protein kinase tousled-like 2 (Homo sapiens) (UniProt Q86UE8); conditions: at 1 µM
Serine/threonine-protein kinase tousled-like 2 (Homo sapiens), sequence (Q86UE8 whole entry, looked up): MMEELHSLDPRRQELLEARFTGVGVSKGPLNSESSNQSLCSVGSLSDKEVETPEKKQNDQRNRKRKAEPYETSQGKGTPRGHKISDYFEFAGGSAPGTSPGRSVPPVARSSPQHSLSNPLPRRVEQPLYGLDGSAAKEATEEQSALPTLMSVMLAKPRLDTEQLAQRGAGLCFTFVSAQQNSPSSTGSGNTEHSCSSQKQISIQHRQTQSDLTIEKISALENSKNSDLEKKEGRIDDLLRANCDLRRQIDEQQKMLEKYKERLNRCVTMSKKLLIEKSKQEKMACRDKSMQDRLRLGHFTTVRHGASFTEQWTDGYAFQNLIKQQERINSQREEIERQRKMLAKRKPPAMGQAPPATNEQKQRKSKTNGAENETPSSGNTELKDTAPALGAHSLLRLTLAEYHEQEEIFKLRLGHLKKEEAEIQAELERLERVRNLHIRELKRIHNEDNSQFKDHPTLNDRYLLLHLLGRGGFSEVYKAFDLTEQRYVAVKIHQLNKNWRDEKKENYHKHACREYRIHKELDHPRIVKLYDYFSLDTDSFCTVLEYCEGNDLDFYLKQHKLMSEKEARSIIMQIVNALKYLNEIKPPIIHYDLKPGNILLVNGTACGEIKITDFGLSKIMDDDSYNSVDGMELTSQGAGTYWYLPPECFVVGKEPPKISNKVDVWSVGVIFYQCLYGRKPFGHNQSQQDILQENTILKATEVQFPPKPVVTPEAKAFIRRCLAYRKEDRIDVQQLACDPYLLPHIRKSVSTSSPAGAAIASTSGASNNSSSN

[20] = target: Serine/threonine-protein kinase tousled-like 2 (Homo sapiens) (UniProt Q86UE8); conditions: at 10 µM

Compound	residual activity [1] [%]	residual activity [2] [%]	residual activity [3] [%]	residual activity [4] [%]	residual activity [5] [%]	residual activity [6] [%]	residual activity [7] [%]	residual activity [8] [%]	residual activity [9] [%]	residual activity [10] [%]	residual activity [11] [%]	residual activity [12] [%]	residual activity [13] [%]	residual activity [14] [%]	residual activity [15] [%]	residual activity [16] [%]	residual activity [17] [%]	residual activity [18] [%]	residual activity [19] [%]	residual activity [20] [%]
Nc1nc(Nc2ccc(S(N)(=O)=O)cc2)nn1C(=S)Nc1c(F)cccc1F	0	1	0	1	-1	-1	3	0	6	14	0	0	51	30	91	71	6	3	4	-1
O=C(O)c1ccc2c3c1cccc3c(=O)n1c3ccccc3nc21	103	81	97	67	80	28	130	73	67	23	105	94	80	93	123	102	93	97	104	97
COc1ccc(C(=O)Nc2sc3c(c2C(N)=O)CCCC3)cc1OC	105	91	68	65	107	86	120	110	99	82	92	84	77	96	80	103	110	72	95	87
O=C1NC(=O)c2cc(Nc3ccc(F)cc3)c(Nc3ccc(F)cc3)cc21	100	68	68	54	105	93	89	59	106	86	34	3	70	93	77	94	109	81	101	85
NC(=O)c1ccc2[nH]c(-c3ccc(Oc4ccc(Cl)cc4)cc3)nc2c1	100	74	79	82	95	95	128	101	61	19	84	63	54	33	82	82	75	91	86	82
CCOc1cc2ncnc(Nc3cccc(Br)c3)c2cc1OCC	103	71	61	47	84	31	58	33	21	7	95	70	104	89	77	93	118	88	98	95
